# Reference: PubChem BioAssay (NCI)
# About 83,000 compounds went through this panel and 20% of them were active in at least one assay; those are over-represented in the sample as a whole.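 How to read the values: 0–100, growth inhibition (40 = 60% inhibited); 0, no net growth; -100 to 0, cell death (-40 = 40% of starting cells died; -100 = all dead).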 Unmarked numbers belong to inactive results. Activity calls are given as the source filed them. How the source made its calls: active means growth percent below 10; inactive means the rest.
# Legend:
# Assay in all cases: NCI-60 one-dose screen, 48 h (100 = growth as untreated, 0 = no growth, -100 = all killed)
# Conditions in all cases: 10 µM unless noted
# [1] = system: NCI-H23 lung
# [2] = system: NCI-H226 lung
# [3] = system: NCI-H322M lung
# [4] = system: HOP-62 NSCLC
# [5] = system: NCI-H460 lung
# [6] = system: HOP-92 NSCLC
# [7] = system: NCI-H522 lung
# [8] = system: A549/ATCC NSCLC
# [9] = system: 786-0 renal
# [10] = system: COLO 205 colon
# [11] = system: DU-145 prostate
# [12] = system: K-562 leukemia
# [13] = system: MALME-3M melanoma
# [14] = system: MDA-MB-231 breast
# [15] = system: RXF 393 renal
# [16] = system: SF-268 CNS
# [17] = system: SF-539 CNS
# [18] = system: UACC-257 melanoma
# [19] = system: M14 melanoma
SMILES,growth [1],growth [2],growth [3],growth [4],growth [5],growth [6],growth [7],growth [8],growth [9],growth [10],growth [11],growth [12],growth [13],growth [14],growth [15],growth [16],growth [17],growth [18],growth [19]
O=C(/C=C/c1ccccc1)C(Br)C(Br)c1ccccc1 (centres undefined),29.4%,-36.8% (active),100%,12.5%,89.8%,-18.9% (active),-78.3% (active),47.2%,-80.2% (active),-74.2% (active),-21.3% (active),1.4% (active),-54.3% (active),27.7%,-79.9% (active),13.9%,-33.1% (active),22.8%,17.2%
Cc1ccc(/C=C/C(=N/N=C(N)N)c2ccccc2)cc1,31.3%,59.5%,41.1%,25.8%,8.15% (active),13.9%,9.07% (active),18.7%,32.8%,-16.4% (active),2.48% (active),11.7%,40%,35.5%,-22.9% (active),36.7%,3.64% (active),54.5%,-24.4% (active)
C#CC[C@@H]1C[C@]2(C)[C@H]3CC[C@@H]4[C@H]5C(C(=C)C)CC[C@]5(C(=O)NCCCN5CCN(CCCN)CC5)CC[C@@]4(C)[C@]3(C)CC[C@H]2C(C)(C)[C@H]1OC(C)=O (some centres undefined),3.21% (active),87.4%,-81.2% (active),-59.7% (active),-77% (active),-78.3% (active),4.62% (active),-61.9% (active),-97.5% (active),-68.3% (active),-92% (active),-19.8% (active),67.8%,-83.3% (active),-87.4% (active),85.5%,-91.3% (active),72.1%,-80.5% (active)
O=C(c1ccccc1)N(CCCCl)C(=O)N(CCCCl)C(=O)c1ccccc1,83.1%,94.9%,92.9%,86.7%,108%,70.1%,88.1%,87.7%,94.6%,102%,102%,91.1%,91.8%,85.7%,111%,100%,97.2%,100%,96.4%
CCCCCCCCNC(C)C(O)c1ccc(SC(C)C)cc1 (centres undefined),74.2%,96%,87.9%,85%,-37.7% (active),-28.1% (active),12.1%,98.8%,-14.9% (active),4.17% (active),-25.5% (active),-59.8% (active),-78% (active),89.7%,37.5%,34.9%,26.8%,56%,-17.4% (active)
COc1ccc(C(=O)c2c(N)nc3n2CCCC3)cc1OC,109%,96.9%,96.2%,102%,105%,118%,81.7%,102%,100%,107%,107%,90.6%,99.9%,115%,111%,106%,102%,100%,103%
CCCN(CCC)CC(O)COc1ccccc1C(=O)Nc1ccccc1 (centres undefined),90.9%,78.9%,119%,66.5%,97.6%,84.2%,55.8%,40.4%,88%,46.1%,96.8%,22.3%,62%,96.5%,52.5%,73.8%,77.3%,61.5%,69.3%
C=CC[C@]1(O)CC[C@H]2[C@@H]3CCc4cc(O)ccc4[C@H]3CC[C@@]21C,112%,98.9%,97%,104%,97.8%,115%,63.9%,91.3%,95.8%,104%,102%,56%,93.3%,99.6%,102%,97.1%,105%,102%,94.3%
CCOP(=O)(O)OP(=O)(O)OCC,104%,103%,98.1%,103%,103%,98.6%,82.5%,106%,99.4%,103%,105%,89%,98.1%,112%,118%,100%,105%,105%,100%
Nc1c(C(=O)Nc2cccc(Cl)c2)sc2ncc(Br)cc12,79.5%,83.5%,59.4%,75.4%,28.8%,78.5%,65.2%,34.6%,76.1%,85.1%,59.6%,82.9%,66.9%,73.5%,86.4%,64.1%,61.5%,96%,79.9%
CCCCNCCC(O)c1cc2ccc(C(F)(F)F)cc2c2cc(C(F)(F)F)ccc12 (centres undefined),-75.3% (active),-70.7% (active),-37.6% (active),-91.3% (active),-74.5% (active),-80.6% (active),-83% (active),-87.5% (active),-85.3% (active),-88.6% (active),-93.4% (active),-72.1% (active),-59.5% (active),-73.3% (active),-90.8% (active),-88% (active),-81.8% (active),-75.5% (active),-84.6% (active)
O=C1c2ccccc2C2N1CCC1CCc3ccccc3N12 (centres undefined),99.5%,90.2%,85.4%,108%,104%,73.6%,84.8%,99.1%,99.7%,112%,117%,89.4%,88.9%,92.7%,106%,111%,88.9%,102%,97.1%
C=C(CN1CC=CCC1)[C@@H]1CC[C@]2(C(=O)OC)CC[C@]3(C)[C@H](CC[C@@H]4[C@@]5(C)CC[C@H](OC(C)=O)C(C)(C)[C@@H]5CC[C@]43C)[C@@H]12,95.5%,95.1%,104%,106%,97.8%,71.2%,84%,100%,109%,77.6%,107%,57.9%,92.9%,99.2%,101%,92.5%,93.3%,91.9%,86.1%
N#CC1=C(N)Oc2nc[nH]c(=O)c2C1c1cccs1 (centres undefined),110%,89%,105%,105%,106%,102%,97.6%,95.7%,103%,106%,107%,104%,112%,106%,97.8%,108%,101%,98.4%,111%
Nc1n[nH]c2ccc([C@@H]3Nc4c(F)cc5[nH]ncc5c4[C@H]4C5CCC(C5)[C@@H]34)cc12 (some centres undefined),37.8%,18.4%,33.8%,37.8%,4.8% (active),30.5%,6.67% (active),17.1%,40.4%,-0.831% (active),3.59% (active),13.9%,32.7%,4.87% (active),-0.647% (active),36.1%,-39% (active),62.1%,9.46% (active)
O=C1Nc2ccccc2/C1=C/c1c[nH]c2ccccc12,78.9%,83.4%,70.1%,66%,88.7%,65.2%,88.7%,77.3%,105%,115%,98.1%,82.8%,88.1%,71.7%,90.9%,87.8%,80.6%,89.2%,91.8%
